Results reported in article PMC4336329 (PLoS ONE, 2015).
The campaign covered roughly 310,000 compounds. About 2,200 (0.71%) showed an effect of 50% or more. The effect is printed as a negative number. What follows is part of a selection rich in strong results, with near analogues and random picks from the rest.

biological target: human ether-à-go-go-related gene (hERG) potassium channel (human, UniProt Q12809); test: primary screen, population patch clamp on CHO cells stably expressing hERG; higher = less effect of the substance
Sequence (Q12809 whole entry, looked up): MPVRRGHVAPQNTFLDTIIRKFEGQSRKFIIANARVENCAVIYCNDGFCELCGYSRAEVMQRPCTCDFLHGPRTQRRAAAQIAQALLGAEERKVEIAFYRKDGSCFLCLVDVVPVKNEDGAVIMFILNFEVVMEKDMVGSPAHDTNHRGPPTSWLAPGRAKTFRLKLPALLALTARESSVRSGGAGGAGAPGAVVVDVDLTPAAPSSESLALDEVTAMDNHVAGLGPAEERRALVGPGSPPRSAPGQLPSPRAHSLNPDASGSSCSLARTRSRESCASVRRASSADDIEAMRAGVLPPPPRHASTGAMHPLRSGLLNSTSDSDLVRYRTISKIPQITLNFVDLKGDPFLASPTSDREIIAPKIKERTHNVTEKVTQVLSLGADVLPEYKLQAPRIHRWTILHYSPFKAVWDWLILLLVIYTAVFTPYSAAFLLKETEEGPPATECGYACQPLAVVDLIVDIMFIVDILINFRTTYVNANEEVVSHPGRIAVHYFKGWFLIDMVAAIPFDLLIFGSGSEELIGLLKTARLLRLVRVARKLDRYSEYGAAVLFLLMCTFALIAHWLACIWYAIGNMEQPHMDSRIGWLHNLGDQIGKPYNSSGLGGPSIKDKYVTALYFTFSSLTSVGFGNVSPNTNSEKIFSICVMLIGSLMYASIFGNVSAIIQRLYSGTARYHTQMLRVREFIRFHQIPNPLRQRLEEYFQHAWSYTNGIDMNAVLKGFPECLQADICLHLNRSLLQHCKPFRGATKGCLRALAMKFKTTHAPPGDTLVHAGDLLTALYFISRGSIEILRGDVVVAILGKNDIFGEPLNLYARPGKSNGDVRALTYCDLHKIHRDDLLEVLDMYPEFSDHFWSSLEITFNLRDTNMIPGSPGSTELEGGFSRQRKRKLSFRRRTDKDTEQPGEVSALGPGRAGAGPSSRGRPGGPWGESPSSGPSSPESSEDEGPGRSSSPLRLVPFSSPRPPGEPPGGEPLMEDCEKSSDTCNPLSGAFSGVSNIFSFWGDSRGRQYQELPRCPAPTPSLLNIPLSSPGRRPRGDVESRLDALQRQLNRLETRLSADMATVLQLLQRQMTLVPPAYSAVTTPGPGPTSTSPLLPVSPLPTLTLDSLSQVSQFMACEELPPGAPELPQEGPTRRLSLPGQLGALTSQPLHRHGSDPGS

SMILES	hERG current change (%, negative = inhibition) at 1uM [%]
CC1CCCC(N2CCN(C(=O)c3ccc(F)cc3)CC2)C1 (centres unmarked)	-25
Cc1ccc(-c2oc3ncnc(N)c3c2-c2ccc(C)cc2)cc1	-3.25
CCOC(=O)c1sc2nc[nH]c(=O)c2c1C	12.6
COc1ccc(-c2csc(N3C(=O)C4C5c6ccccc6C(c6ccccc65)C4C3=O)n2)cc1 (centres unmarked)	11.9
O=C(N/C(=C\c1ccc(Br)cc1)C(=O)N1CCOCC1)c1ccc([N+](=O)[O-])cc1	-81.6
Cc1ccccc1Nc1nc(N)nc(CN2CCN(Cc3ccc4c(c3)OCO4)CC2)n1	-45.4
COc1cccc(Nc2ncc(C#N)c(N)n2)c1	12.9
COc1cc(N/C(N)=N/c2nc(C)cc(C)n2)c(OC)cc1Cl	-17.2
COc1cc2c(cc1OC)C(C)N(CCc1ccc(Cl)cc1)CC2.O=C(O)/C=C\C(=O)O (centres unmarked)	-39.9
CN(C)CCCN(C(=O)c1ccc(C(=O)c2ccccc2)cc1)c1nc2c(F)cccc2s1	-1.61
Cc1nc2ccc([N+](=O)[O-])cc2c(=O)n1Cc1ccc(F)cc1	-9.51
CN(C)C(=O)C12CCC(C)(C(=O)C1Br)C2(C)C (centres unmarked)	14.5
COC(=O)c1c(NC(=O)c2nn(C)cc2Cl)sc2c1CCCC2	19.3
CCC(C)N(C)Cc1cccc(C2(O)CCN(S(=O)(=O)c3ccc(F)cc3)CC2)c1 (centres unmarked)	-30.8
COc1ccc2nc(N=NC3=C(O)CC(C)(C)CC3=O)sc2c1	7.73
CC1CN(c2nn3c(=O)c4ccccc4nc3c3ccccc23)CC(C)O1 (centres unmarked)	-0.465
CC(=O)c1ccc(-n2ccnc2)cc1	7.14
CCc1ccc2oc(-c3cc(N)ccc3Cl)nc2c1	12
Fc1ccc(NC(=S)NC2CCN(Cc3ccccc3)CC2)cc1	6.75
COc1ccc(C(CCNCc2ccc(N(C)C)cc2)C(C)C)cc1 (centres unmarked)	2.49
COc1ccc(S(=O)(=O)N(C)CC(=O)N2CCOCC2)cc1	-2.22
COc1cc(NC(=O)c2ccccc2F)c(OC)cc1NC(=O)CN1CCCCC1.Cl	1.58
COc1ccc(S(=O)(=O)Nc2ccc(Cc3ccncc3)cc2)cc1C	0.33

SMILES	hERG current change (%, negative = inhibition) at 1uM [%]
COC(=O)c1ccc(NC(=O)C2C3CCC(C3)C2C(=O)O)cc1 (centres unmarked)	3.27
O=C1NCCN(Cc2cccc(Oc3ccccc3)c2)C1CC(=O)N1CCCO1 (centres unmarked)	12.1
COCCN(C(=O)CSc1nnc(-c2ccco2)n1C)c1c(N)n(CC(C)C)c(=O)[nH]c1=O	8.54
CC1CN(C(=O)COc2ccc3c(-c4ccccc4)cc(=O)oc3c2)CC(C)O1 (centres unmarked)	10.8
COc1ccc(Cl)cc1CSc1n[nH]c(C)n1	16.6
Cc1ccc(C(=O)c2c3ccc(C(F)(F)F)cc3[n+]([O-])n2CCC[NH3+])cc1.O=C([O-])C(F)(F)F	-64.4
CNCc1cc2ccc(C)cc2[nH]c1=O	-6.99
COc1ccccc1CC(=O)N1CCN(c2ccc([N+](=O)[O-])cc2)CC1	-8.15
Cc1ccc(-n2c(=O)cc(N3CC(C)OC(C)C3)[nH]c2=O)cc1 (centres unmarked)	10.6
O=[N+]([O-])c1ccc(N(CC(O)CN2CCCCC2)S(=O)(=O)c2ccccc2)cc1 (centres unmarked)	-79.5
O=C(CN1CCN(Cc2ccccc2)CC1)Nc1ccc([N+](=O)[O-])cc1C(=O)Nc1ccccc1F	-56.8
CNC(=O)c1cc2c(=O)n3cccc(C)c3nc2n(C(C)C)c1=N	-82.3
Cc1ccc(OCC(O)CN2CCc3ccccc3C2)c(C)c1.Cl (centres unmarked)	-42.6
COc1ccc(NC(=O)Nc2cc(C(=O)O)ccc2N2CC3CC(C2)c2cccc(=O)n2C3)c(OC)c1 (centres unmarked)	5.08
Cn1c(=O)[nH]c(=O)c2c1nc(SCC(N)=O)n2Cc1cccc(Br)c1	4.47
O=C(CN1CCOCC1)Nc1ncc(Br)cc1Br	4.34
COCCOc1ccc(C(F)(F)F)cc1NC(=O)c1ccccc1	-2.95
N#Cc1ccc(C(=O)Nc2cc(-c3ccccc3)nn2-c2ccccc2)cc1	0.56
COc1ccc(NC(=O)CN(C)C(=O)c2ccc(NC3CC3)c([N+](=O)[O-])c2)cc1	-68.6
CC(CCc1ccccc1)N(C)CC(O)c1cccc([N+](=O)[O-])c1.Cl (centres unmarked)	-56.8
Cc1nn(CC(=O)Nc2cccnc2)c(=O)c2ccccc12	-9.14
CC1CCCC(C)N1C(=O)COC(=O)CCC1CCCC1 (centres unmarked)	9.29
O=C(c1cc2c(ccc3ccccc32)o1)N1CCCCC1	14.4

SMILES	hERG current change (%, negative = inhibition) at 1uM [%]
COc1ccc(Nc2ncnc3ccccc23)c(OC)c1.Cl	-0.118
O=C(c1ccco1)N1CCN(C(=S)NCc2ccc(F)cc2)CC1	-3.27
Cc1ccccc1SC1CCN(Cc2nc(C3CC3)no2)CC1	-1.23
Cc1cccn2c(=O)c3cc(C#N)c(=NC(=O)c4cccnc4)n(CC4CCCO4)c3nc12 (centres unmarked)	-10.2
CC1CCN(C(=O)COC(=O)C23CC4CC(CC(O)(C4)C2)C3)CC1	18.8
COc1cccc(NC(=O)NCCCN2CCN(c3ccc(F)cc3)CC2)c1	-51
NC(=O)c1nsc(C(=O)N(c2ccc(Cl)cc2)C(C(=O)NCC2CCCO2)c2cccs2)c1N (centres unmarked)	10.7
Cl.NS(=O)(=O)c1ccc(CCNCc2ccccc2OCc2ccc(Cl)cc2)cc1	-70.5
O=C(CCC(=O)N1CCOc2ccc(Cl)cc21)NCCCN1CCC(Cc2ccccc2)CC1	-64.7
CC(=O)Nc1ccc2oc(C)nc2c1	22.4
CCOC(=O)C1(CCOc2ccccc2)CCN(Cc2cccc(OC)c2)CC1	-24.4
CCCn1c(=N)c(C#N)cc2c(=O)n3cccc(C)c3nc21	-20.2
Cn1c(CCN2CCN(c3ccccn3)CC2)nc2cc(NS(=O)(=O)c3ccc(Cl)cc3)ccc21	-69.2
CCCCOP(=O)(OCCCC)C(O)c1ccc(N(C)C)cc1 (centres unmarked)	12.5
CC(C)(C)OC(=O)NCCCCCc1nnc(SCc2ccc(F)cc2)o1	3.71
O=C(c1ccco1)N1CCN(C(=O)C2CC(c3ccc(Cl)cc3)=NO2)CC1 (centres unmarked)	-66.5
Cl.OC(COCc1cccs1)CN1CCCCCC1 (centres unmarked)	-5.74
Clc1ccc(-c2c[n+]3c(n2-c2ccccc2)SCC3)cc1.[Cl-]	3.68
CCCn1c(N2CCN(CC(=O)NCc3cccs3)CC2)nc2ccccc21	-62.7
CCN1CCN(S(=O)(=O)c2cc(OC)ccc2OC)CC1	19
Cc1ccc(NC(=S)/N=C(\N)Nc2nc(C)c3cc(C)c(C)cc3n2)cc1C	8.63
O=C(O)c1cc(-c2ccc(N3CCOCC3)cc2)nn1-c1ccc(F)cc1F	12.7
Cc1ccc(C#N)c(SCc2cccc(Br)c2)n1	17.2

SMILES	hERG current change (%, negative = inhibition) at 1uM [%]
COc1ccc(NC(=O)COc2ccc(C)cc2)c([N+](=O)[O-])c1	8.91
CCN(CC)CC(=O)c1c[nH]c2ccc(OC)cc12	3.98
NNC(=O)c1nc(-c2ccccc2)n2c1CCCCC2	0.842
CN(C(=O)CSc1nc2ccc(Br)cc2c(=O)n1Cc1ccco1)C1CCS(=O)(=O)C1 (centres unmarked)	-83.1
Cl.c1ccc(CCCN2CCN(CCOC(c3ccccc3)c3ccccc3)CC2)cc1	-41.9
N=c1c(C(=O)NCCN2CCOCC2)cc2c(=O)n3ccccc3nc2n1CCc1ccccc1	-33.1
CN(CC1CCCN(CCc2ccccc2F)C1)C(=O)c1ccoc1 (centres unmarked)	-25.9
CC(C)=CCCC(C)CN1CCC(n2nccc2NC(=O)c2ccccc2)CC1 (centres unmarked)	-52.2
CCCCCOc1ccc(CSC(=N)N)cc1[N+](=O)[O-].Cl	-3.45
O=C(CCOc1ccccc1)Nc1ccnn1C1CCN(Cc2ccc(O)cc2)CC1	-3.76
Cc1nc2ccccc2c(=O)n1Cc1ccc([N+](=O)[O-])cc1	-64.8
O=[N+]([O-])c1ccccc1NC1CCN(Cc2ccccc2)CC1	-26.7
CCOC(=O)c1c(CSC(=N)N)n(-c2ccccc2)c2cc(Br)c(OC(C)=O)cc12	-57.4
CN(CC(=O)N1CCCCCC1)S(=O)(=O)c1ccc(Br)cc1	0.738
CCCSc1nc(C)c(C(C)=O)cc1C#N	7.88
CN(C)c1ccc(/C=C(\NC(=O)c2ccccc2)C(=O)NCc2cccnc2)cc1	-0.749
CCN1CCN(c2cc(C)c3cc(NC(=S)NCCCOC)ccc3n2)CC1	12.1
Cc1ccc2nc(N(CCN(C)C)C(=O)C3=COCCO3)sc2c1.Cl	-5.32
Cc1nc(NCCN2CCOCC2)c2oc3ccccc3c2n1.Cl	-8.71
N#Cc1ccc(S(=O)(=O)NCC(=O)OCC(=O)NCCc2ccccc2)cc1	14.7
CCCCCn1cc(C(=O)C(=O)N2CCOCC2)c2ccccc21	7.53
Cc1ccc(NC(=O)CCn2c(=S)oc3ccccc32)cc1	11
CCC(=O)O[C@]1(C(=O)CCl)[C@@H](C)C[C@H]2[C@@H]3CCC4=CC(=O)C=C[C@]4(C)[C@@]3(F)[C@@H](O)C[C@@]21C	18
